Among the test systems are HCT-15 colon; HT29 colon; SNB-75 CNS; SNB-19 CNS; U251 CNS; PC-3 prostate; SK-MEL-5 melanoma; UACC-62 melanoma; LOX IMVI melanoma; SK-MEL-28 melanoma; SK-MEL-2 melanoma; EKVX NSCLC; SN12C renal; UO-31 renal; TK-10 renal; ACHN renal; CAKI-1 renal; A498 renal; CCRF-CEM leukemia; MOLT-4 leukemia.
Common to all, as to experiment: NCI-60 one-dose screen, 48 h (100 = growth as untreated, 0 = no growth, -100 = all killed)
Holding throughout (details): 10 µM unless noted

SMILES strings stand for the structures. Compounds without any hit were thinned out: in the full panel of roughly 83,000, 20% have a hit.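 Results are percent growth after 48 hours of single-concentration exposure. 100 means growth as in untreated cells, lower positive values show inhibition; negative values down to -100 show cell death.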 Values without a mark were called inactive. Active and inactive are the calls of the source. The calls were made as follows: active = growth percent below 10; inactive = the rest.

As for `COc1ccc(CNc2ccc3nc(NC(=O)CN4CCCCCC4)sc3c2)cc1`, the growth with HCT-15 colon was 70.9%; in the assay on HT29 colon, 60.6%; with SNB-75 CNS it was 131%; in the assay with SNB-19 CNS, 96.1%; with U251 CNS it was 85.4%; with PC-3 prostate, 65.8%. Also, the growth was 67.8% in the assay on SK-MEL-5 melanoma; 73.8% with UACC-62 melanoma; 78.5% in the assay with LOX IMVI melanoma; 101% in the assay with SK-MEL-28 melanoma; 85.4% with SK-MEL-2 melanoma; 80.1% in the assay with EKVX NSCLC. The growth is 87.3% in the assay with SN12C renal; 80.6% in the assay with UO-31 renal; 117% in the assay on TK-10 renal; 89.8% in the assay on ACHN renal; 85.2% with CAKI-1 renal; 90.3% with A498 renal. Also, the growth was 58.6% with CCRF-CEM leukemia and 61.1% in the assay with MOLT-4 leukemia.
Take `C=C(C)[C@@H]1CC[C@]2(COC3CCCCO3)CC[C@]3(C)[C@H](CC[C@@H]4[C@@]5(C)C=C(C=O)C(=O)C(C)(C)[C@@H]5CC[C@]43C)[C@@H]12` (stereo not given in full): the growth in the assay with HCT-15 colon is -30% (active); in the assay on HT29 colon it was -54.2% (active); with SNB-75 CNS, -16.3% (active); in the assay with SNB-19 CNS, -71.4% (active); in the assay with U251 CNS, -73.6% (active); in the assay on PC-3 prostate, -57.7% (active). The growth is -97.5% (active) in the assay on SK-MEL-5 melanoma; -74.9% (active) with UACC-62 melanoma; -88.9% (active) with LOX IMVI melanoma; -68.7% (active) in the assay on SK-MEL-28 melanoma; -40.9% (active) in the assay on SK-MEL-2 melanoma; -60% (active) in the assay on EKVX NSCLC. The growth with SN12C renal was -48.8% (active); in the assay on UO-31 renal, -86.8% (active); with TK-10 renal, -82.5% (active); in the assay on ACHN renal, -59.2% (active); in the assay with CAKI-1 renal, -40.8% (active); with A498 renal, -95% (active). Besides, the growth in the assay on CCRF-CEM leukemia is -34.9% (active); in the assay with MOLT-4 leukemia it was 3.64% (active).
On to `CCCCC#Cc1c(I)n(C2OC(CO[Si](C)(C)C(C)(C)C)C3OC(C)(C)OC32)c(=O)n(C(=O)c2ccccc2)c1=O` (stereo not given), for which the growth in the assay with HCT-15 colon is 8.46% (active); with HT29 colon it was 0.292% (active); in the assay with SNB-75 CNS, 93.3%; in the assay on SNB-19 CNS it was 72.3%; in the assay with U251 CNS, -33.2% (active); with PC-3 prostate, 43%. Further, the growth is 78.7% with SK-MEL-5 melanoma; 55.1% with UACC-62 melanoma; -65.2% (active) in the assay with LOX IMVI melanoma; -42.9% (active) in the assay on SK-MEL-28 melanoma; 43% in the assay on SK-MEL-2 melanoma; 74.8% in the assay with EKVX NSCLC. The growth in the assay on SN12C renal was 57.8%; with UO-31 renal, -49.4% (active); with TK-10 renal it was -11.4% (active); in the assay with ACHN renal, 50.6%; with CAKI-1 renal, 26.9%; with A498 renal it was 87.9%. Moreover, the growth is -7.06% (active) in the assay with CCRF-CEM leukemia and 1.98% (active) in the assay on MOLT-4 leukemia.
`COC(=O)c1c2c(c[n+]([O-])c1C)C(=O)C=C(NCc1ccccc1)C2=O`: the growth with HCT-15 colon was -58.8% (active); with HT29 colon, 0.45% (active); with SNB-75 CNS, -97.3% (active); with SNB-19 CNS, -99.4% (active); with U251 CNS, -93.1% (active); with PC-3 prostate, -10.8% (active). Besides, the growth is -100% (active) with SK-MEL-5 melanoma; -81.3% (active) in the assay with UACC-62 melanoma; -74.6% (active) with LOX IMVI melanoma; -71.4% (active) with SK-MEL-28 melanoma; -70.8% (active) with SK-MEL-2 melanoma; -98.8% (active) in the assay with EKVX NSCLC. Further, the growth is -91.5% (active) with SN12C renal; -100% (active) with UO-31 renal; -82.4% (active) with TK-10 renal; -89.7% (active) in the assay on ACHN renal; -98.2% (active) in the assay with CAKI-1 renal; -99.3% (active) in the assay on A498 renal. In addition, the values for the growth in the assay with CCRF-CEM leukemia and in the assay on MOLT-4 leukemia were 0.673% (active) and -44.3% (active), respectively.
With `Nc1ncnc2c1N=C(c1ccc(F)cc1)CC(c1cccc(Nc3ccnc4cc(Cl)ccc34)c1)N2` (stereo not given), the growth is 48.4% in the assay on HCT-15 colon; 62.8% in the assay with HT29 colon; 72.7% in the assay with SNB-75 CNS; 82% with SNB-19 CNS; 66.2% with U251 CNS; 66.3% with PC-3 prostate. Besides, the growth in the assay with SK-MEL-5 melanoma was 72%; in the assay with UACC-62 melanoma, 89.5%; in the assay on LOX IMVI melanoma it was 68.2%; in the assay on SK-MEL-28 melanoma it was 95.3%; in the assay with SK-MEL-2 melanoma, 89.1%; with EKVX NSCLC, 64.9%. In addition, the growth in the assay on SN12C renal was 79.7%; with UO-31 renal, 59.6%; with TK-10 renal, 105%; in the assay with ACHN renal, 96.3%; with CAKI-1 renal, 70.5%; in the assay on A498 renal, 92.3%. Further, the growth with CCRF-CEM leukemia was 74.1%; in the assay with MOLT-4 leukemia it was 39.6%.
In the case of `O=C(O)CC(C(=O)O)/C(=C\c1ccccc1)c1ccccc1` (stereo not given), the growth was 107% in the assay with HCT-15 colon; 114% in the assay on HT29 colon; 83.2% with SNB-75 CNS; 109% in the assay with SNB-19 CNS; 99.8% in the assay with U251 CNS; 96.6% in the assay with PC-3 prostate. Moreover, the growth is 94.8% in the assay with SK-MEL-5 melanoma; 101% in the assay with UACC-62 melanoma; 99.1% with LOX IMVI melanoma; 103% with SK-MEL-28 melanoma; 109% in the assay with SK-MEL-2 melanoma; 110% with EKVX NSCLC. In addition, the growth in the assay on SN12C renal was 104%; in the assay on UO-31 renal it was 89.1%; in the assay with TK-10 renal it was 108%; in the assay with ACHN renal it was 104%; in the assay with CAKI-1 renal, 103%; with A498 renal, 93%. The growth is 94.6% in the assay on CCRF-CEM leukemia and 98.9% with MOLT-4 leukemia.
Take `FC(F)(F)c1[nH]ncc1-c1nc2ccc3[nH]ncc3c2c2c1CCCC2`: the growth in the assay on HCT-15 colon is 12.7%; in the assay on HT29 colon, 6.93% (active); with SNB-75 CNS it was 8.42% (active); with SNB-19 CNS, 17.7%; in the assay with U251 CNS, 5.69% (active); in the assay on PC-3 prostate, 21%. In addition, the growth in the assay with SK-MEL-5 melanoma is -73.7% (active); in the assay with UACC-62 melanoma it was 9.03% (active); in the assay on LOX IMVI melanoma it was -38.2% (active); with SK-MEL-28 melanoma, 2.24% (active); in the assay with SK-MEL-2 melanoma, -18.4% (active); in the assay with EKVX NSCLC it was 3.77% (active). Besides, the growth is 12.5% in the assay with SN12C renal; -26.8% (active) in the assay on UO-31 renal; 1.15% (active) in the assay with TK-10 renal; 5.04% (active) in the assay on ACHN renal; 9.85% (active) with CAKI-1 renal; -60.5% (active) with A498 renal. Moreover, the growth is 6.43% (active) in the assay on CCRF-CEM leukemia and -30% (active) with MOLT-4 leukemia.

Source of the values: PubChem BioAssay (NCI).
